Columns and labels:
Experiment in all cases: log2 ratio of Biotin-Ahx-Ub-VS probe labelling (fragment/DMSO); higher = less target engagement (more negative = stronger competition), active = hit call of the paper (q ≤ 0.05, log2 ratio ≤ -1)
Settings in all cases: compound concentration: 200 uM; treatment time: 3 h
USP19 = molecular target: T1, USP19 (UniProt O94966)
T1 sequence (whole entry): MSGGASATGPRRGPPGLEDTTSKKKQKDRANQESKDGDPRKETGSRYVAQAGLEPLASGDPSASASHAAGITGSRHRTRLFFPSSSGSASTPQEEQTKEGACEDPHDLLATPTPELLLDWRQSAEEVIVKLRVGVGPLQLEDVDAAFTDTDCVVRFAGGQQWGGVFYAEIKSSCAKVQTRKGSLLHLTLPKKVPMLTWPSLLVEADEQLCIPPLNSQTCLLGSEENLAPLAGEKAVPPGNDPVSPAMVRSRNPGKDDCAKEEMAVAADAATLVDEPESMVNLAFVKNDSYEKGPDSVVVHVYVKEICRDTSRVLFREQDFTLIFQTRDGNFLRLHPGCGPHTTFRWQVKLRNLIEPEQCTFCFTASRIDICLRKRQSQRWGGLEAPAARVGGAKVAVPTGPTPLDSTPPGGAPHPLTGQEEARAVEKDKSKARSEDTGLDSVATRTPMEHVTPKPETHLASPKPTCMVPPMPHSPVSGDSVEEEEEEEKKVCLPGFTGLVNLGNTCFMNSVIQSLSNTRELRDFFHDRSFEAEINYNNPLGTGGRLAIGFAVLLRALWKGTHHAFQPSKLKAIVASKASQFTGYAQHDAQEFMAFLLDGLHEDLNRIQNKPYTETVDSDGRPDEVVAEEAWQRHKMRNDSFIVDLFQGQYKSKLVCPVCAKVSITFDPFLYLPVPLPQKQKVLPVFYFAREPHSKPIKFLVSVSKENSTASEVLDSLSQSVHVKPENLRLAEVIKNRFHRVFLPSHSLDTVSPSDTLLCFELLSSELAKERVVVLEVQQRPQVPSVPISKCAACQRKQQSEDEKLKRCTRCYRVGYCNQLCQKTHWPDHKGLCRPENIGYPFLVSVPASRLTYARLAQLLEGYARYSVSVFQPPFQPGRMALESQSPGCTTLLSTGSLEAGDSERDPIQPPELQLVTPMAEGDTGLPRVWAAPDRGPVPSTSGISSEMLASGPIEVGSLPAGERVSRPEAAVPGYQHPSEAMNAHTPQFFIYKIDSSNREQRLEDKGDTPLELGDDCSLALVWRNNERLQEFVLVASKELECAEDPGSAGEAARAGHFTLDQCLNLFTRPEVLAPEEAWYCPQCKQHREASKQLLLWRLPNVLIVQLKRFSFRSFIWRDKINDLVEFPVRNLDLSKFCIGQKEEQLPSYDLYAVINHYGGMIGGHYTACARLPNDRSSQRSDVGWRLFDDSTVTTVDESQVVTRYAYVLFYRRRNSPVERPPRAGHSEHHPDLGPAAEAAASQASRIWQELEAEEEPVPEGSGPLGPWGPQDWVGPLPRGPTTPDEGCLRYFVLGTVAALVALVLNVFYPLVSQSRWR
Procedure, shortened: (§1)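 Using Biotin-Ahx-Ub-VS at 0.5 µM final for 1 h, DUBs were labelled in HEK293T lysate (495 µg per sample) that had first been treated in triplicate with fragment at 200 µM or vehicle for 3 h. NeutrAvidin enrichment, LysC and trypsin digestion and diaPASEF LC-MS/MS followed. Spectronaut label-free quantities were global-median-normalised. Values are average log2 fragment/vehicle ratios by unpaired t-test, using proteins with ≥2 unique peptides.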

USP24 = USP24 (UniProt Q9UPU5)
Sequence of USP24 (Q9UPU5 whole entry): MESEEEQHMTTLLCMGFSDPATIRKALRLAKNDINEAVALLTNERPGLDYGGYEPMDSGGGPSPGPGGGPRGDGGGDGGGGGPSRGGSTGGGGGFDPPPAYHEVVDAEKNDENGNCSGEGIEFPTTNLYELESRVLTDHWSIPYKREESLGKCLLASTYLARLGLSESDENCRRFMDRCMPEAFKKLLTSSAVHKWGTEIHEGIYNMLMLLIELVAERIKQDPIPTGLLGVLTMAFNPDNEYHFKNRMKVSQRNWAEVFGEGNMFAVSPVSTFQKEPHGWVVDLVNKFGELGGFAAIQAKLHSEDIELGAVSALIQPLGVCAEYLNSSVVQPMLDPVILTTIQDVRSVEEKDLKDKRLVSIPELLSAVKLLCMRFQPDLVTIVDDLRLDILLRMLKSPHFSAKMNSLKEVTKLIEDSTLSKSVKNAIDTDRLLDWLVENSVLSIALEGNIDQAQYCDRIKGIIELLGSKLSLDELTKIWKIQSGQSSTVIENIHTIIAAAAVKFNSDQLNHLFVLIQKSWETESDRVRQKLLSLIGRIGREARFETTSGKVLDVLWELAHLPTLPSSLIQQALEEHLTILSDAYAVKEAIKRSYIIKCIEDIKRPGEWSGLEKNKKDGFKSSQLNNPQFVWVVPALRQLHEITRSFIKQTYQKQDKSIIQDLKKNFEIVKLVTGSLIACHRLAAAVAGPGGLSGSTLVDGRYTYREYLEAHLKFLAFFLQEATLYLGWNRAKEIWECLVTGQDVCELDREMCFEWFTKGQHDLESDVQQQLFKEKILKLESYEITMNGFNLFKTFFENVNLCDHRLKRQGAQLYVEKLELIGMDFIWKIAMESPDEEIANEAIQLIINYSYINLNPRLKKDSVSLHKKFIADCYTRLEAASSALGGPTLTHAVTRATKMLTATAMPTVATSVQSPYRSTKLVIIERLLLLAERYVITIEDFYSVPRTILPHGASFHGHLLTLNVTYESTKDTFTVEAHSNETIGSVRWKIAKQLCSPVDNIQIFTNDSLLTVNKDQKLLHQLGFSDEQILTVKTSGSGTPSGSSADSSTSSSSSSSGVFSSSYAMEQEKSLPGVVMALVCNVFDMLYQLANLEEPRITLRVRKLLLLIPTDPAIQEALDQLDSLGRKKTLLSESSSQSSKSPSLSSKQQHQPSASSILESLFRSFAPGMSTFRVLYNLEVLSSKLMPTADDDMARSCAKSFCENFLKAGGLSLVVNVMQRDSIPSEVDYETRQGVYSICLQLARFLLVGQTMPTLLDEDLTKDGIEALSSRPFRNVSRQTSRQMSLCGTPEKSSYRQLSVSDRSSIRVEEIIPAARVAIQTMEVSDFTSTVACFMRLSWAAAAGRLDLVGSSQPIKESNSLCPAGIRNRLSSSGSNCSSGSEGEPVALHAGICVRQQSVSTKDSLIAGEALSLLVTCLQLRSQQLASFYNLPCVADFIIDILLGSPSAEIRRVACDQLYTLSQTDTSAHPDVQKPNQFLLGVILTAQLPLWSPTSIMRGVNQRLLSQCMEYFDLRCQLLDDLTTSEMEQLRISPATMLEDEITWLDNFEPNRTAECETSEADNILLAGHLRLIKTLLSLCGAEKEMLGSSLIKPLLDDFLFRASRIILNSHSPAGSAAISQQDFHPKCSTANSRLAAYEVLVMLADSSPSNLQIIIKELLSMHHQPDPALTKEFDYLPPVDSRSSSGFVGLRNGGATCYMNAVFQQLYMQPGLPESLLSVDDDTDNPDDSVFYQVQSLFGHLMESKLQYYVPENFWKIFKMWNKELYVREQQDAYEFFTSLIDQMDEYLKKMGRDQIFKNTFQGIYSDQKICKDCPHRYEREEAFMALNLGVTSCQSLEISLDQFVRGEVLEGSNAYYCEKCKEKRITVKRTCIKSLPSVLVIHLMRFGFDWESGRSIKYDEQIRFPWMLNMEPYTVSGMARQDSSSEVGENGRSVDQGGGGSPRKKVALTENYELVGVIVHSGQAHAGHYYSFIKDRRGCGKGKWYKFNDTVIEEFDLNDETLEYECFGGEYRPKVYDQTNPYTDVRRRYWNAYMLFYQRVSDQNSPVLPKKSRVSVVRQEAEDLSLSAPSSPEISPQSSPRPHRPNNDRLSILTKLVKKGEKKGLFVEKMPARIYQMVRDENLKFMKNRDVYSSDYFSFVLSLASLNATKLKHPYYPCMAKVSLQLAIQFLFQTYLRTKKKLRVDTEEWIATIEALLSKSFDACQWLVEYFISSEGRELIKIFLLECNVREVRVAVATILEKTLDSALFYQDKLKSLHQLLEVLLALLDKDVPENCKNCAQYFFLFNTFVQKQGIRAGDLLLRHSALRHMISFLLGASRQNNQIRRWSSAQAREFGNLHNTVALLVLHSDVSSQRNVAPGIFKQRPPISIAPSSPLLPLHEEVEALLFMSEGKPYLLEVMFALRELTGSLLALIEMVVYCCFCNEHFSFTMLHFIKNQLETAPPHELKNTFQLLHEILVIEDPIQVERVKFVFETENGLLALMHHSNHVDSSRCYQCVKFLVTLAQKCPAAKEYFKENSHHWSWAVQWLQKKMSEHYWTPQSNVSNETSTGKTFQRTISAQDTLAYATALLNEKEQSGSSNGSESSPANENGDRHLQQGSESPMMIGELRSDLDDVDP
Procedure, shortened: as §1

USP25 = molecular target: T2, USP25 (UniProt Q9UHP3)
T2 sequence (whole entry): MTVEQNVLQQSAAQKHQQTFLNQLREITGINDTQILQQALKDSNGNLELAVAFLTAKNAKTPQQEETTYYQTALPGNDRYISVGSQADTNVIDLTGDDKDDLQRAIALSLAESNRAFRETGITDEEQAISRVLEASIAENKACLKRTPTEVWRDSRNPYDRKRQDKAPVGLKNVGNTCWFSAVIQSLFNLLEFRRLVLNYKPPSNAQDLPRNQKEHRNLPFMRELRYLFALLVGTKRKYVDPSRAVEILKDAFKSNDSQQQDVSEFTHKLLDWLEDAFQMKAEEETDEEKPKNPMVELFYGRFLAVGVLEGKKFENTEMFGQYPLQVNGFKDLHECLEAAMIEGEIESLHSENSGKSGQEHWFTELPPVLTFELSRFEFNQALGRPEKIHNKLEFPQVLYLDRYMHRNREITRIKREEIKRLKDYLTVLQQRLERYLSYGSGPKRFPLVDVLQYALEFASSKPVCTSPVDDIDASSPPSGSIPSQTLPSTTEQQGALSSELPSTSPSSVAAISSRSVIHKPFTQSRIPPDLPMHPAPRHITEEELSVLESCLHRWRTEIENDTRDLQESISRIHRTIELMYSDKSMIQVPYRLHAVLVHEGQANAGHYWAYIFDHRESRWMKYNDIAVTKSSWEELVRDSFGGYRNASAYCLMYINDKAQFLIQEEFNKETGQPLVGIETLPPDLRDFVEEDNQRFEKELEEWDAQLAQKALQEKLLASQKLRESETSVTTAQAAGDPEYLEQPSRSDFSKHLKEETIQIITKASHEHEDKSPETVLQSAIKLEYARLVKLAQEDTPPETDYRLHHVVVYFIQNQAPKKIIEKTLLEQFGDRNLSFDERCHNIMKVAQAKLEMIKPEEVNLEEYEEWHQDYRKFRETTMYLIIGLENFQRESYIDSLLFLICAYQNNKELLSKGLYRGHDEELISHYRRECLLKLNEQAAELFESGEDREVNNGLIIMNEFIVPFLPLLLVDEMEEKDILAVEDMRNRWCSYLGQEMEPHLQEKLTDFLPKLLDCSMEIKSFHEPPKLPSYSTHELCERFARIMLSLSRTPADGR
Procedure, shortened: as §1

USP28 = molecular target: T3, USP28 (UniProt Q96RU2)
T3 sequence (whole entry): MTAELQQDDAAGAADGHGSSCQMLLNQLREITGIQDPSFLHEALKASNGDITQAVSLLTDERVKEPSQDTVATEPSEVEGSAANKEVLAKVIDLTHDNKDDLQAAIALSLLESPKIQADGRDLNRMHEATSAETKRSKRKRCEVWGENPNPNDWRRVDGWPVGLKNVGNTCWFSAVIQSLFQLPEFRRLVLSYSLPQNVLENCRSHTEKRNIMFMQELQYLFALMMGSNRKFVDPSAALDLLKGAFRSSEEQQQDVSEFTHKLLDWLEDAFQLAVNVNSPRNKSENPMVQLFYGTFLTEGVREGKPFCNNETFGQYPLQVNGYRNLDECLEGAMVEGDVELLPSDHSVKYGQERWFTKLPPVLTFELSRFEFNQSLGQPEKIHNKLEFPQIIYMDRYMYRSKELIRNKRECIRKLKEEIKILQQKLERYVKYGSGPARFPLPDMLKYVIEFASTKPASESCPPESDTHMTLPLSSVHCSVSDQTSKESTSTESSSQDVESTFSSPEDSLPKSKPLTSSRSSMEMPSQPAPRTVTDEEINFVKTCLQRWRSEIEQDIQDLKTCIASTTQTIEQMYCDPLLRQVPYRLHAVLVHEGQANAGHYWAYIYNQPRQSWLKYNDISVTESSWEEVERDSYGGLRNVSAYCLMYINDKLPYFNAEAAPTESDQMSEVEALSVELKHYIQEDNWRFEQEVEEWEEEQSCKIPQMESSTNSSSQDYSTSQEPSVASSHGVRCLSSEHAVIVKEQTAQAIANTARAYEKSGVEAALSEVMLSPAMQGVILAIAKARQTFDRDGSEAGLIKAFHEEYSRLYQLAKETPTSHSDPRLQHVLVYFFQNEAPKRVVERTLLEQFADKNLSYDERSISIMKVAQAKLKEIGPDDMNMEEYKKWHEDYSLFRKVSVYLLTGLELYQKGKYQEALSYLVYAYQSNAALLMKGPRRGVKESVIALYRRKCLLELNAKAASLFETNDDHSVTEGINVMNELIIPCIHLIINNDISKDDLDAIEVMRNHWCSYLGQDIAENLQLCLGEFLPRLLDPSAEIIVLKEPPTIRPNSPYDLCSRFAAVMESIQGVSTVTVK
Procedure, shortened: as §1

Measured: log2 ratio of Biotin-Ahx-Ub-VS probe labelling

Cl.O=C(CCl)NCCc1ncc(F)cc1F
inactive: USP19 -0.108 | USP24 -0.335 | USP25 -0.361 | USP28 -0.502

Reference: the supplement of paper PMC11732987, “Enantioselective OTUD7B fragment discovery through chemoproteomics screening and high-throughput optimisation” (Communications Chemistry, 2025)
